CYP2C19 activ – activators of human cytochrome P450 2C19. 96,000 tested, under 10 active. P33261. recombinant CYP2C19, luciferin-H EGE luminescence; stronger effect = higher value; 0 = fully inhibited enzyme, 1 = untreated enzyme. activation factor at 5 µM;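 active means activation factor of at least 2 at 5 µM in the primary screen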
Target sequence (P33261 whole entry, looked up): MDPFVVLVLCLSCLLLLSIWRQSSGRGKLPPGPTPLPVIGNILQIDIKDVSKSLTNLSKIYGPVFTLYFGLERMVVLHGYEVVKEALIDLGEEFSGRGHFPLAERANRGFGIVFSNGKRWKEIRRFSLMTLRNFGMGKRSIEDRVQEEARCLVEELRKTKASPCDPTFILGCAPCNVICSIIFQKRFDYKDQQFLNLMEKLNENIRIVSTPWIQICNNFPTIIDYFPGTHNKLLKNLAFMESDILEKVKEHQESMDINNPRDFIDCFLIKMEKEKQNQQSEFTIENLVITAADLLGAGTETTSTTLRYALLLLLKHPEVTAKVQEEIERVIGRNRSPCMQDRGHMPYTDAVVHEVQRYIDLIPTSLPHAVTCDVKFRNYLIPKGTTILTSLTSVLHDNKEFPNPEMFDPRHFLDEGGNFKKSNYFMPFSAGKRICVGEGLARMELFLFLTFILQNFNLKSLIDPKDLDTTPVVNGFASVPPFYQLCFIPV
CYP2C19 inhib – human CYP2C19 inhibition | P33261 | 96,000 tested, 21% active | inhibition, % at 5 µM | AID 778 | CYP2C19 Supersomes, luciferin-H EGE luminescence, 30 min;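 active means CYP2C19 inhibition above a set limit at 5 µM in the primary screen, cut at about 50% in these data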
CYP2C9 act – increases human cytochrome P450 2C9 activity | P11712 | recombinant CYP2C9, luciferin-H conversion, luminescence; stronger effect = higher value; factor 1 = untreated enzyme, 0 = blocked | activation factor at 5 µM | 96,000 tested, 1.4% active;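 active means activation factor of 2 or more for CYP2C9 at a 5 µM dose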
cytoskel mod – modifiers of cytoskeleton assembly. 91,000 tested, 0.18% active. HUVEC TNFa F-actin phalloidin imaging, high content. inhibition, % at 2 µM. AID 836;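 active means inhibition above the batch mean plus 3 SD and confirmed as a hit by visual image inspection, cut at about 30% in these data, passing the limit was not always enough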
CYP2C9 inhib – human CYP2C9 inhibition | CYP2C9 Supersomes, luciferin-H conversion, luminescence | inhibition, % at 5 µM | 96,000 tested, 20% active | AID 777;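 active means blocking of liver enzyme CYP2C9 beyond about 50% at 5 µM, limit read from the data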
E-sel TNF inh – blocks E-selectin expression induced by TNF alpha. 120,000 tested, 0.71% active. HUVEC TNFa-induced E-selectin immunofluorescence, high content. inhibition, % at 2 µM. AID 1246;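 active means inhibition above the batch mean plus 3 SD, and confirmed as a hit on visual image review, cut at about 43% in these data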
A number is an active result; - = inactive; . = no result given. Shown are actives, neighbours in structure and some others; about 22% of the full set was active somewhere.

SMILES	CYP2C19 activ	CYP2C19 inhib	CYP2C9 act	cytoskel mod	CYP2C9 inhib	E-sel TNF inh
COc1ccc(C(=O)NCC(=O)OC2CCCCC2=O)cc1 (stereo not given)	-	81	-	-	-	.
Cn1c(CSc2nc3ccccc3s2)nnc1SCC(=O)NCc1cccnc1	.	.	.	-	.	-
COCCn1c(C)cc(C(=O)CSc2ccc(NC(C)=O)cc2)c1C	-	93	-	-	-	-
COC(=O)c1ccc(OCC(=O)c2ccccc2)cc1	-	75	-	.	-	-
O=C(Nc1ccccc1)N(Cc1ccccc1)C1=NCCS1	-	-	-	-	55.6	-
COc1ccc(-c2noc(CN3CCOCC3)n2)cc1OC	-	-	-	-	-	-
COc1ccc(NC(=O)CN(C)S(=O)(=O)c2cccc3cccnc23)cc1	-	70	-	-	90	-
COC(=O)C1=C(C)N=C2SC(C)C(=O)N2C1/C=C/c1ccccc1OC (stereo not given)	-	81	-	-	63	.
CN(C)c1ccc(/C=C2\SC(=S)N(Nc3ncc(C(F)(F)F)cc3Cl)C2=O)cc1	-	-	-	-	-	.
CC(NC(=O)c1cc(COc2c(F)cccc2F)on1)c1cnn(-c2ccccc2)c1 (stereo not given)	.	.	.	.	.	-
COc1ccc(C2CC2C(=O)c2ccccn2)cc1 (stereo not given)	.	.	.	.	.	-
O=[N+]([O-])/C(C(Cl)=C(Cl)Cl)=C(\Nc1ccc(F)cc1)n1cncn1	-	-	-	.	-	-
CCOc1ccc(S(=O)(=O)N2CCN(C(=O)c3cccn3C)CC2)cc1	-	64	-	-	-	-
COC(=O)c1ccc(NC(=S)NCCc2ccccc2C)cc1	.	.	.	.	.	-
COc1ccc(S(=O)(=O)n2nc(C)cc2C)c(C)c1C	-	-	2.4	-	-	-
CN(C1CCCCC1)S(=O)(=O)c1ccc(S(=O)(=O)N2CCCC2)cc1	-	-	-	-	-	-
CCOC(=O)c1ccc(N2Cc3cc(C)c(C)cc3C2)cc1O	-	-	-	.	-	.
COC(=O)c1cc2ccsc2n1Cc1nc(-c2ccc(Cl)cc2)oc1C	-	55	-	-	89	-
C=CCNc1nc(-c2c(C)nc3sccn23)cs1	.	.	.	-	.	-
Cc1nc(SCC(=O)Nc2c(C)n(C)n(-c3ccccc3)c2=O)nc(C)c1C	-	-	-	-	-	.
Cc1nn(-c2ccccc2)c(N2CCCC2)c1/C=N/n1cnc2scc(-c3ccccc3)c2c1=O	-	-	-	-	-	-
CC(C)OC(=O)CSc1nnc(-c2cnccn2)n1C	.	.	.	-	.	-
O=C(Cn1nnc(-c2ccncc2)n1)NCCc1ccccc1	-	73	-	-	72	-
CS(=O)(=O)N(CC(=O)N1CCCC1)c1ccc(OCc2ccccc2)cc1	-	-	-	-	-	-
CCOC(=O)c1[nH]c2ccc(OC)cc2c1NC(=O)CN1CCSCC1	-	76	-	-	59	-
SMILES	CYP2C19 activ	CYP2C19 inhib	CYP2C9 act	cytoskel mod	CYP2C9 inhib	E-sel TNF inh
ONC(=Nc1ccccc1)c1ccc(Cl)cc1	-	90	-	.	-	.
Cc1noc(C)c1CSc1nnc(-c2ccccc2)n1N	-	65	-	-	-	-
S=c1[nH]nc(COc2ccccc2)n1C1CCCCC1	-	60	-	-	-	-
Cc1cc(C)c(C(=O)COC(=O)c2cccnc2Cl)c(C)c1	.	.	.	.	.	-
O=C(CSc1nc2[nH]ncc2c(=O)n1-c1ccccc1)NCc1cccs1	.	.	.	.	.	-
Cc1ccc(C(C)C)c(OCCNC(=S)Nc2cccc3ccccc23)c1	-	85	-	-	84	-
CC(C)NC(=O)c1onc(CSc2ccc(F)cc2)c1C(=O)O	-	-	-	-	-	-
Cc1ccc(S(=O)(=O)N(C)c2nonc2C)cc1	-	-	-	-	-	-
Cc1scc(C(=O)N/N=C/c2ccc(OCC(C)C)cc2)c1C	-	72	-	-	82	.
CN1c2cccc3cccc(c23)N(C)C1(C)C	-	-	-	-	-	-
COc1ccc(OC)c(C(c2nnnn2C2CCCC2)N2CCN(c3ccccc3F)CC2)c1 (stereo not given)	-	95	-	-	94	.
Cc1ccc(-c2noc(CN3CCN(C(c4ccccc4)c4ccccc4)CC3)n2)cc1	-	-	-	-	-	-
COc1ccc(F)cc1S(=O)(=O)N1CCCC(C)C1 (stereo not given)	-	66.7	-	-	-	-

Screens: PubChem, several laboratories
